Measurements taken from the antibiotic and cytotoxicity screens of Wong et al. (2023).
The whole screen tested about 39,000 compounds, of which about 1,500 (3.8%) were called active. This is one part of a sample in which actives are shown more often than they occur.

Test system: HSkMC (human skeletal muscle cells)
Test: cytotoxicity call (relative viability < 0.9)
Conditions: 10 µM

SMILES | cytotoxicity call
CN(C)CCCNC(=O)C[C@H]1C=C[C@@H](NS(=O)(=O)c2ccccc2)[C@@H](CO)O1 | inactive
COc1ccc(CN(C)C[C@@H]2Oc3c(NC(=O)c4cc(C)nn4C)cccc3C(=O)N([C@H](C)CO)C[C@H]2C)cc1 | inactive
COc1ccc(NC(=O)Nc2cccc3c2O[C@@H](CN(C)Cc2ccc(Oc4ccccc4)cc2)[C@H](C)CN([C@@H](C)CO)C3=O)cc1 | inactive
CC(C)NC(=O)N(C)C[C@@H]1Oc2ccc(NS(=O)(=O)c3cn(C)cn3)cc2CC(=O)N([C@@H](C)CO)C[C@@H]1C | inactive
CS(=O)(=O)N1CC[C@]2(COCc3cnc(N4CCOCC4)nc32)C1 | inactive
CN(C)Cc1ccc([C@@H](N)c2ccncc2)cc1 | inactive
COc1ccc(CN(C)C[C@H]2OCCCC[C@@H](C)Oc3ccc(NS(=O)(=O)c4ccc(F)cc4)cc3C(=O)N([C@@H](C)CO)C[C@@H]2C)cc1 | inactive
Cc1ccc(S(=O)(=O)Nc2ccc3c(c2)C(=O)N([C@H](C)CO)C[C@H](C)[C@H](CN(C)Cc2ccc(C(F)(F)F)cc2)OCCCC[C@H](C)O3)cc1 | active
C[C@@H]1CN([C@@H](C)CO)C(=O)c2cc(NS(=O)(=O)c3ccc(F)cc3)ccc2O[C@@H](C)CCCCO[C@H]1CN(C)C(=O)Nc1cccc2ccccc12 | inactive
C[C@@H]1CCCCO[C@@H](CN(C)Cc2ccc(C(=O)O)cc2)[C@@H](C)CN([C@@H](C)CO)C(=O)c2cc(NC(=O)Nc3cccc4ccccc34)ccc2O1 | inactive
O=C(C[C@@H]1CC[C@H]2[C@@H](COC[C@H](O)CN2S(=O)(=O)c2ccc(Cl)cc2)O1)NCCN1CCCC1 | inactive
CC(C)NC(=O)N[C@@H]1C=C[C@@H](CC(=O)O)O[C@@H]1CO | inactive
C[C@@H]1CN([C@H](C)CO)C(=O)c2cc(NS(C)(=O)=O)ccc2O[C@@H](C)CCCCO[C@@H]1CN(C)C(=O)CCCN(C)C | inactive
C[C@@H]1CCCCO[C@H](CN(C)C(=O)Nc2ccc(C(F)(F)F)cc2)[C@H](C)CN([C@H](C)CO)C(=O)c2cc(N(C)C)ccc2O1 | inactive
C[C@@H]1CCCCO[C@H](CN(C)Cc2ccc(C(F)(F)F)cc2)[C@H](C)CN([C@@H](C)CO)C(=O)c2cc(NS(=O)(=O)c3ccc(Cl)cc3)ccc2O1 | active
Cc1noc(C)c1S(=O)(=O)Nc1ccc2c(c1)C(=O)N([C@@H](C)CO)C[C@H](C)[C@H](CN(C)C(=O)Nc1ccccc1)O2 | inactive
C[C@@H]1CN([C@@H](C)CO)C(=O)c2cc(NC(=O)Nc3ccc(F)cc3)ccc2O[C@@H](C)CCCCO[C@@H]1CN(C)CC1CCCCC1 | active
COc1ccc(-c2ccc3c(c2)O[C@H](CN(C)CC2CCOCC2)[C@H](C)CN([C@H](C)CO)S3(=O)=O)cc1 | inactive

SMILES | cytotoxicity call
Cc1noc(C)c1S(=O)(=O)N(C)C[C@H]1Oc2ccc(NC(=O)Cc3cn(C)c4ccccc34)cc2CC(=O)N([C@H](C)CO)C[C@@H]1C | inactive
C[C@@H]1CCCCO[C@@H](CN(C)S(=O)(=O)c2ccc(Cl)cc2)[C@@H](C)CN([C@@H](C)CO)C(=O)c2cc(NC(=O)Nc3cccc4ccccc34)ccc2O1 | inactive
CO[C@@H]1CN(C)C(=O)c2cc(NS(C)(=O)=O)ccc2OC[C@H](C)N(C(=O)C2CCCCC2)C[C@@H]1C | inactive
COc1ccc(S(=O)(=O)N(C)C[C@H]2Oc3ccc(NS(C)(=O)=O)cc3C(=O)N([C@H](C)CO)C[C@@H]2C)cc1 | inactive
COc1cccc(C#Cc2ccc3c(c2)O[C@@H](CN(C)S(=O)(=O)c2ccccc2F)[C@H](C)CN([C@@H](C)CO)S3(=O)=O)c1 | inactive
C[C@H]1CN([C@@H](C)CO)C(=O)Cc2cc(NC(=O)Nc3ccc4c(c3)OCO4)ccc2O[C@@H]1CN(C)C(=O)Nc1cccc2ccccc12 | inactive
C[C@H](CO)N1C[C@H](C)[C@@H](CN(C)Cc2ccccc2C(F)(F)F)OCc2ccccc2-c2c(n(C)c3ccccc23)C1=O | active
O=c1nc[nH]c2c1ncn2[C@H]1CC[C@@H](CO)O1 | inactive
C[C@@H]1CN([C@H](C)CO)S(=O)(=O)c2ccc(C#Cc3ccccc3)cc2O[C@@H]1CN(C)S(=O)(=O)c1ccccc1F | inactive
CC(C)NC(=O)Nc1ccc2c(c1)CC(=O)N([C@H](C)CO)C[C@H](C)[C@@H](CN(C)S(=O)(=O)c1cccs1)O2 | inactive
C[C@H](CO)N1C[C@H](C)[C@@H](CN(C)C(=O)Nc2ccc(F)cc2)Oc2c(NC(=O)Nc3cccc4ccccc34)cccc2C1=O | inactive
C[C@@H]1CN([C@H](C)CO)C(=O)Cc2cc(NS(=O)(=O)c3ccc(Cl)cc3)ccc2O[C@@H]1CN(C)Cc1ccc(-c2ccccc2)cc1 | active
COc1ccc(CN(C)C[C@@H]2OCCCC[C@H](C)Oc3ccc(NC(=O)Nc4ccc(F)cc4)cc3C(=O)N([C@@H](C)CO)C[C@@H]2C)cc1 | inactive
C[C@@H]1CN([C@H](C)CO)C(=O)c2cc(NS(=O)(=O)c3ccc(Cl)cc3)ccc2O[C@@H](C)CCCCO[C@@H]1CN(C)Cc1ccc(C(F)(F)F)cc1 | inactive
Cc1noc(C)c1NC(=O)Nc1ccc2c(c1)CC(=O)N([C@H](C)CO)C[C@@H](C)[C@H](CN(C)S(=O)(=O)c1cccs1)O2 | inactive
NCCNc1cccc2ccccc12 | inactive
Cc1noc(C)c1S(=O)(=O)Nc1ccc2c(c1)C(=O)N([C@@H](C)CO)C[C@H](C)[C@H](CN(C)S(=O)(=O)c1cn(C)cn1)O2 | inactive
